40 molecules from PubChem BioAssay (NCATS) can be followed below.

Records with an inconclusive call do not appear. Calls of active or inactive are those of the source. Calls follow the shape of the dose curve; as a rule, active = well fitted cell-killing curve with a large enough effect; inconclusive = small, poorly fitted or top-dose-only effect; inactive = flat fitted curve, though single readings scatter.
Potency is read from the fitted curve at half-maximal effect.

This test in a line: Cell Viability - LYMP2-007 (AID 979).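 Also: cells exposed to compound for 24 h before reading; nearly all actives have a fitted effect of over 60% in size.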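 As to activity change, negative = cytotoxicity: 0% = DMSO only and the negative end = 92 µM tetraoctylammonium bromide.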 Conditions: LYMP2-007 lymphoblastoid cell viability; series mostly up to 92.2 µM; activity change, negative = cytotoxicity: at the top concentration. The source says: NIH Chemical Genomics Center [NCGC]
NIH Molecular Libraries Screening Centers Network [MLSCN]
National Institutes of Environmental Health Sciences [NIEHS]
National Toxicology Program [NTP]
We have developed a 1536-well cell-based assay for quantitative high throughput screening (qHTS) against a number of cell lines to determine in vitro cytotoxicity of small molecules. This particular assay uses a human lymphoblastoid cell line (LYMP2-007) purchased from Coriell Institute for Medical Research.
NCGC Assay Protocol Summary:
The CellTiter-Glo luminescent cell viability assay (Promega) is a homogeneous method to measure the number of viable cells in culture. The end point readout of this assay is based on quantitation of intracellular ATP, an indicator of metabolic activity, using the luciferase reaction. Luciferase catalyzes the oxidation of beetle Luciferin to oxyluciferin and light in the presence of ATP. The luminescent signal is proportional to amount of ATP present.
Using the CellTiter-Glo luminescent cell viability assay, the amount of cellular ATP was measured in the lymphoblastoid cell line with complete culture medium following compound treatment for 24 hours. The assay was performed in opaque white Kalypsys 1536-well plates. In the screen, tetraoctylammonium bromide was used as positive control. Library compounds were measured for their ability to cause acute toxicity in the cell line, as reflected by a decrease in intracellular ATP levels, in a concentration-dependent manner. […] AC50 values were determined from concentration-response data modeled with the standard Hill equation.
qHTS protocol for CellTiter Glo lymphoblastoid cellular assay
[Step] [Parameter] [Value] [Description]
1. Reagent; 5 uL; 2500 lymphoblastoid cells/well
2. Time; 5 hr; 37 C incubation
4. Controls; 23 nL; Tetraoctylammonium bromide 6.4pM to 92 uM
5. Time; 24 hr; 37 C incubation
6. Reagent; 5 uL; CellTiter Glo reagent
7. Time; 30 min; Room Temperature
8. Detection; Luminescence; Viewlux plate reader
Keywords: cell viability, cytotoxicity, lymphoblastoid cell line, luminescence, NTPHTS, NTPHTS_NCGC, NIEHS, DSSTox, MLSMR, MLSCN, NIH Roadmap, qHTS, NCGC
With `C=CC(=O)CC`, the “activity change, negative = cytotoxicity” value was -12.5% (inactive).

For the molecule `CCCCNCC`, the “activity change, negative = cytotoxicity” value was -7.83% (inactive).

Consider `CC/C=C/C/C=C/C/C=C/CCCCCCCC(=O)OCC`, for which the Potency is 31.6 µM (active).

As for `Oc1ccc2c(c1)OCO2`, the “activity change, negative = cytotoxicity” value was -6.65% (inactive).

Take `O=C(Cl)c1ccc([N+](=O)[O-])cc1`: the “activity change, negative = cytotoxicity” value is -6.31% (inactive).

`CC(C)COC(=O)COc1cc(Cl)c(Cl)cc1Cl`: the “activity change, negative = cytotoxicity” value was 1.87% (inactive).

`O=C(OCC1CO1)C1CCCCC1C(=O)OCC1CO1` (stereo not given): the Potency is 50.1 µM (active).

On to `O=c1[nH]ncc2ccccc12`, for which the “activity change, negative = cytotoxicity” value is -3.48% (inactive).

In the case of `COc1cc(-c2ccc(N=C=O)c(OC)c2)ccc1N=C=O`, the “activity change, negative = cytotoxicity” value is -5.69% (inactive).

Turning to `C[Si](C)(C)Cl`, the “activity change, negative = cytotoxicity” value was -3.1% (inactive).

For `C[C@@H]1CC2(OC(O)[C@]3(C)O[C@H]23)O[C@H]2C[C@@]3(C)[C@@H]4CC[C@H]5C(C)(C)C(O[C@@H]6OC[C@@H](O)[C@H](O)[C@H]6O)CC[C@@]56C[C@@]46CC[C@]3(C)[C@@H]12` (stereo not given in full), the “activity change, negative = cytotoxicity” value is -21% (inactive).

Turning to `c1ccc2c(c1)ccc1ccccc12`, the “activity change, negative = cytotoxicity” value is -11% (inactive).

For the molecule `O=C(O)/C=C/c1ccc(/C=C/C(=O)O)cc1`, the “activity change, negative = cytotoxicity” value was -0.704% (inactive).

As for `NC(=O)c1ccc([N+](=O)[O-])cc1`, the “activity change, negative = cytotoxicity” value is -16.1% (inactive).

`S=C(NC1CCCCC1)NC1CCCCC1`: the “activity change, negative = cytotoxicity” value is -6.44% (inactive).

As to `Oc1cc2c(cc1O)[C@H]1c3ccc(O)c(O)c3OC[C@@]1(O)C2`, the Potency is 39.8 µM (active).

For the molecule `CCOC(=O)C1OC1c1ccccc1` (stereo not given), the “activity change, negative = cytotoxicity” value is 5.24% (inactive).

For `NC(=O)Nc1nc2ccccc2[nH]1`, the “activity change, negative = cytotoxicity” value was -12.1% (inactive).

In the case of `CC(=O)OC(C(=O)c1ccccc1)c1ccccc1` (stereo not given), the “activity change, negative = cytotoxicity” value is -5.14% (inactive).

On to `Cc1ccc2ccc3cccc4ccc1c2c34`, for which the “activity change, negative = cytotoxicity” value was 5.84% (inactive).

For the molecule `CCOc1ccc2nc(N)sc2c1`, the “activity change, negative = cytotoxicity” value was -13.6% (inactive).

Regarding `C/C(Cl)=C/CCl`, the “activity change, negative = cytotoxicity” value is 1.54% (inactive).

For the molecule `CN(C)c1ccc(Cc2ccc(N(C)C)cc2)cc1`, the “activity change, negative = cytotoxicity” value was -6.33% (inactive).

As for `C=CC(C)(O)CCCC(C)CCCC(C)CCCC(C)C` (stereo not given), the “activity change, negative = cytotoxicity” value is 5.82% (inactive).

Take `Cc1cc(=O)oc2cc(O)cc(O)c12`: the “activity change, negative = cytotoxicity” value is -1.81% (inactive).

As for `Nc1ccccc1O`, the “activity change, negative = cytotoxicity” value is -11.2% (inactive).

Turning to `C=CC(=O)OCCCCCCOC(=O)C=C`, the Potency is 39.8 µM (active).

On to `O=C(O)c1ccc([N+](=O)[O-])cc1`, for which the “activity change, negative = cytotoxicity” value is -19.3% (inactive).

With `O=C(OCc1ccccc1)c1ccccc1O`, the “activity change, negative = cytotoxicity” value is 4.04% (inactive).

As for `CCC(Cl)CC(Cl)C(Cl)C(Cl)C(Cl)C(C)Cl` (stereo not given), the “activity change, negative = cytotoxicity” value is -0.427% (inactive).

For `O=[N+]([O-])c1cccc(I)c1`, the “activity change, negative = cytotoxicity” value was -2.61% (inactive).

Regarding `Cc1ccc(C(=O)O)cc1[N+](=O)[O-]`, the “activity change, negative = cytotoxicity” value is -6.68% (inactive).

Consider `CC(=O)CC(=O)Nc1ccccc1`, for which the “activity change, negative = cytotoxicity” value is -9.86% (inactive).

Take `Cc1c(N)cccc1Cl`: the “activity change, negative = cytotoxicity” value was -4.1% (inactive).

On to `CCNC(=S)NCC`, for which the “activity change, negative = cytotoxicity” value is -3.99% (inactive).

As to `CC(CCC(=O)O)(c1ccc(O)cc1)c1ccc(O)cc1`, the “activity change, negative = cytotoxicity” value was 3.62% (inactive).

With `Nc1cc([N+](=O)[O-])ccc1O`, the “activity change, negative = cytotoxicity” value is -13% (inactive).

Consider `CCCCC(CC)COCCCN` (stereo not given), for which the “activity change, negative = cytotoxicity” value was -18.8% (inactive).

As to `CC(=O)Nc1cccc(C)c1`, the “activity change, negative = cytotoxicity” value was -9.41% (inactive).

As for `OCC(CO)(CBr)CBr`, the “activity change, negative = cytotoxicity” value is -0.386% (inactive).
